In the library only some 12% were active in any assay of this set; here they are far more common.
AmpC inh detg – qHTS Inhibitors of AmpC Beta-Lactamase (assay with detergent); hit rate 0.041% among 370,000; AID 485294, 2010; AmpC hydrolysis of nitrocefin, absorbance 480 nm, 0.01% Triton; P00811; Potency, µM (titrated, usually from 114 µM), without a hit: at the highest dose activity change, negative = inhibition, hits mostly inhibitors;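 note: 0% = no-compound wells and -100% = no-enzyme wells; nearly all actives have a fitted effect of over 25% in size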
Target sequence (P00811 whole entry, looked up): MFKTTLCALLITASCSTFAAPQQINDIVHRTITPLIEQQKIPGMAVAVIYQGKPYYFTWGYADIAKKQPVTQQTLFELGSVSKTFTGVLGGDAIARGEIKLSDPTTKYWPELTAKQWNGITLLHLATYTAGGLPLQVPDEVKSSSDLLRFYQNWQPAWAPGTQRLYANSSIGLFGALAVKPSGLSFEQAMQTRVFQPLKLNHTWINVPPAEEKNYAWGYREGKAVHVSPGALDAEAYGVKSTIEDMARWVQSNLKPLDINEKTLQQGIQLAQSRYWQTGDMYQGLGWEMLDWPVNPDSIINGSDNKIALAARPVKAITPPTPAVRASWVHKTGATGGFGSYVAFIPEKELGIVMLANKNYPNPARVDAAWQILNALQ
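AmpC (5.3 nM in the dispensed reagent) in 20 mM phosphate pH 7.0 with 0.01% (detergent screen) or 0.0001% Triton X-100 was preincubated with compounds for 15 min at room temperature. Nitrocefin was then added from an 800 uM solution, and hydrolysis was followed at 480 nm.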
SARS PLpro yeast – qHTS of Yeast-based Assay for SARS-CoV PLP. S. cerevisiae expressing SARS-CoV PLpro, growth rescue. Potency, µM (highest dose often 32.9 µM), for inactives: at the highest dose activity, positive = growth rescue, actives largely listed as activators. hit rate 0.19% among 330,000. AID 485353, 2010; calls by dose curve; note: 0% is about no effect; nearly all actives have a fitted effect of over 55% in size
Sm TGR block – qHTS Assay for the Inhibitors of Schistosoma Mansoni Peroxiredoxins; Schistosoma mansoni thioredoxin glutathione reductase (TGR), Q962Y6; purified TGR, DTNB reduction, TNB absorbance 405 nm; Potency, µM (top dose mostly 114 µM), without a hit: at the highest dose activity change, negative = inhibition, hits mostly inhibitors; hit rate 3% among 360,000; AID 485364, 2010; note: % is set by controls: 0 for no effect and ±100 for the full control effect; nearly all actives have a fitted effect of over 60% in size
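TGR 20 nM + NADPH 100 uM (dispensed conc.), cpd preinc 15 min RT; start with NADPH (500 uM addition) then DTNB (15 mM addition). Kinetic TNB absorbance, 405 nm filter. Four-parameter Hill fit across titration.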
Pf growth 96h – Primary qHTS for delayed death inhibitors of the malarial parasite plastid, 96 hour incubation; hit rate 6.9% among 320,000; P. falciparum luciferase reporter growth, 96 h; Potency, µM (highest dose often 28.7 µM), without a hit: at the highest dose activity change, negative = inhibition, most hits filed as inhibitors; note: % is set by controls: 0 for no effect and ±100 for the full control effect
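Plates of compound plus infected erythrocytes (2% hematocrit, 0.05% parasitemia final) incubate 96 hours, 37 C, 5% CO2. Detection reagent added; reduced luminescence from the parasites' luciferase reporter flags inhibition.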
Pf growth 48h – Primary qHTS for delayed death inhibitors of the malarial parasite plastid, 48 hour incubation. P. falciparum luciferase growth in erythrocytes, 48 h. Potency, µM (titrated, usually from 28.7 µM), inactives show at the top dose activity change, negative = inhibition, usual class: inhibitors. hit rate 5.9% among 310,000. AID 504832, 2011; note: % is set by controls: 0 for no effect and ±100 for the full control effect
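Parasite viability was followed by luminescence of a genomically integrated firefly luciferase. Cultures held 0.1% parasitemia at 2% hematocrit (final), incubated under 5% CO2 at 37 C.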
AmpC inh no detg – qHTS Inhibitors of AmpC Beta-Lactamase (assay without detergent) | hit rate 0.52% among 330,000 | AID 485341, 2010 | Potency, µM (highest dose often 57.1 µM), for inactives: top-dose activity change, negative = inhibition, hits mostly inhibitors | P00811 | AmpC nitrocefin hydrolysis, absorbance 480 nm, 0.0001% Triton;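 note: plate controls were no compound for no effect and no enzyme for full effect; nearly all actives have a fitted effect of over 20% in size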
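AmpC (5.3 nM in the dispensed reagent) in 20 mM phosphate pH 7.0 with 0.01% (detergent screen) or 0.0001% Triton X-100 was preincubated with compounds for 15 min at room temperature. Nitrocefin was then added from an 800 uM solution, and hydrolysis was followed at 480 nm.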
* marks the source's active call; other numbers are inactive results; ? = inconclusive; · = no result given; ! = not active in a repeat. Unless noted, calls come from the whole dose curve; as a rule, active = well fitted curve in the direction sought with a large enough effect; inconclusive = small, poorly fitted or top-dose-only effect, or another doubt; inactive = no such curve, though single readings can be large; an effect the other way counts as inactive or inconclusive. Potency is the fitted concentration of half-maximal effect.

SMILES	AmpC inh detg	SARS PLpro yeast	Sm TGR block	Pf growth 96h	Pf growth 48h	AmpC inh no detg
CCOC(=O)c1c(NC(=O)c2nc(S(C)(=O)=O)ncc2Cl)sc(C(C)=O)c1C	2%	·	2.2µM*	·	·	·
COc1ccc(-n2c(CN3CCC(C(N)=O)CC3)nc3ccc([N+](=O)[O-])cc3c2=O)c(OC)c1	-2%	6%	45µM*	?	0%	-40%
O=C(Nc1ccccc1)c1cccc(S(=O)(=O)NC2CCCC2)c1	-3%	-1%	-2%	12µM*	13%	?
COc1ccccc1CNC(=O)CN1C(=O)CSc2ccc(S(=O)(=O)N3CCCC3)cc21	0%	2%	-3%	?	13µM*	-18%
CCOC(=O)Cc1csc(NC(=S)NC(=O)c2ccc(C)cc2)n1	-1%	-21%	0%	3.7µM*	2.9µM*	-20%
COc1ccc(Cl)cc1C(=O)NNC(=O)c1[nH]c(C)c(C(C)=O)c1C	·	14%	·	·	·	10µM*
CCOc1ccc(CCNS(=O)(=O)c2c(C)nc3sc(C)cn3c2=O)cc1OCC	18%	·	4%	·	·	·
O=C(NCc1ccccc1)C1CCCN(S(=O)(=O)c2ccc(Br)cc2)C1 (centres undefined)	8%	7%	-2%	0.29µM*	-30%	-25%
CC(COc1ccccc1)N(CCCl)Cc1ccccc1 (centres undefined)	-2%	2%	25µM*	?	-18%	-15%
COc1ccc(CN(C(=O)c2snc(C(N)=O)c2N)C(C(=O)NC2CCCC2)c2cc(OC)ccc2OC)cc1 (centres undefined)	?	-10%	-13%	2.1µM*	10µM*	67%
COc1ccccc1N1CCN(C2CC(=O)N(c3cccc(Cl)c3)C2=O)CC1 (centres undefined)	?	-26%	40µM*	?	30%	35%
CCn1nnc2cc(C(=O)Nc3cccc(Cl)c3C)ccc21	4%	·	1%	·	·	·
O=C(NCCc1ccc(Cl)cc1)c1ccc2c(c1)N(Cc1ccccc1)C(=O)CS2	11%	·	1%	·	·	·
O=C(O)c1cccc(-c2noc(-c3cccc(Cl)c3)n2)c1	-9%	-2%	?	?	?	-15%
CCOC(=O)c1[nH]c2ccccc2c1NC(=O)c1ccc(S(=O)(=O)N2CCCC2)cc1	-19%	12%	-8%	12µM*	?	25%
CCCOc1cccc(NC(=O)c2c(-c3ccccc3)noc2C)c1	7%	0%	-2%	-3%	14%	-24%
CN(C)C(=O)CCSc1nnc(-c2ccncc2)o1	-12%	0%	-20%	0%	33%	-15%
CC(C(=O)Nc1cccc(Br)c1)c1ccc([N+](=O)[O-])cc1 (centres undefined)	?	-67%	-4%	?	10µM*	-40%
CC1CCCCN1CCNC(=O)c1ccc2c(c1)N(Cc1ccccc1F)C(=O)c1ccccc1S2=O (centres undefined)	-12%	8%	5%	5.9µM*	?	232%
COc1cc(-c2noc(C)c2C#CC2(O)CCCCC2)cc(OC)c1OC	-14%	-5%	?	?	?	105%
O=C(Cn1ncc(Cl)c(Cl)c1=O)NCC1CCCCC1	-11%	-32%	35µM*	-3%	-18%	-29%
CCOC(=O)c1[nH]c2ccc(OC)cc2c1NC(=O)CN1CCN(c2ccccn2)CC1	?	-3%	-22%	-19%	-14%	-16%
COc1ccc(NC(=O)c2cc(-c3cccnc3)nc3ccc(C)cc23)cc1OC	-9%	0%	-3%	?	?	6%
CC1(C)Cc2c(C#N)c(NCCN3CCOCC3)nc(-c3ccccc3)c2CO1	-5%	-2%	-5%	-17%	-19%	82%
COc1ccc(/C=C/c2nc(S(=O)(=O)c3ccccc3)c(N(C)C)o2)cc1	4%	-1%	?	?	?	-5%
SMILES	AmpC inh detg	SARS PLpro yeast	Sm TGR block	Pf growth 96h	Pf growth 48h	AmpC inh no detg
CCOc1ccc(CCN2C(=O)C(=O)N([C@H](CCCN(C)Cc3ccccc3)CNCc3ccccc3)C[C@@H]2C(C)C)cc1	1%	3%	0%	3.7µM*	9.3µM*	136%
COc1ccc(CCNC(=O)C(C)n2nc(C)c3c(C)n(-c4ccc(C)cc4)nc3c2=O)c(OC)c1 (centres undefined)	0%	-1%	-2%	3.3µM*	13µM*	43%
CCC(C)Sc1nc(O)c(Cc2ccccc2)c(=O)[nH]1 (centres undefined)	2%	8%	-15%	2.6µM*	·	-5%
NC(=O)c1cc(-c2ccccc2)nc(N2CCOCC2)n1	-2%	-1%	-1%	3%	?	?
O=S(=O)(Nc1cccc(-n2cnnn2)c1)c1cc(Br)ccc1Br	-17%	8%	5%	22%	16%	-39%
CC1CCN(C(=O)CSC2=NS(=O)(=O)c3cc(F)ccc3N2)CC1	2%	9%	0%	?	6%	-18%
C=CCN1CC[C@]23c4c5ccc(O)c4O[C@H]2C(=O)CC[C@@]3(O)[C@H]1C5	?	0%	45µM*!	12%	1%	-14%
Cc1c(CN2CCN(CC(C)C)C(CCO)C2)[nH]c2ccc(Cl)cc12 (centres undefined)	3%	-6%	-23%	41%	-16%	63%
Cc1c(CC(=O)N[C@@H](C)C(=O)O)c(=O)oc2cc3oc4c(c3cc12)CCCC4	2%	0%	-2%	72%	21%	-24%
O=C(CSc1nc2sc3c(c2c(=O)n1-c1ccccc1)CCCC3)N/N=C/c1ccccc1C(=O)O	-14%	1%	1%	?	4%	-26%
CCOc1ccccc1N1CCN(C(=O)c2ccccc2)CC1	-7%	-3%	-3%	31%	-28%	26%
COc1ccc(C(=O)NCCNC(=O)c2cnccn2)cc1OC	1%	14%	7%	-5%	24%	-2%
